Measurements: PubChem BioAssay AID652208 (Broad Institute, 2013)
Measured potencies and affinities stand elsewhere. The source made the active and inactive calls.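 How the source made its calls: active means Loss of cell signal with fitted half-effect dose at or below twice the top valid tested dose; inconclusive means Poor fit, or flat fit from -70 to -30 percent; inactive means Half-effect above limit, rising signal, or flat within 30 percent.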

Test: viability loss in HEK293T cells – cell-based, cherry-picks, cytotoxicity control for HIV Vif inhibitor project, dose response (AID 652208);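 further: 0% = median neutral control wells and -100% = median staurosporine control wells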
Conditions: CellTiter-Glo luminescence, 24 h; series mostly up to 26 µM; activity change, negative = cytotoxicity: at the top concentration
In the case of `CCn1c(SCc2nc3ccccc3c(=O)[nH]2)nc2ccccc2c1=O`, the “activity change, negative = cytotoxicity” value is reported as -8.27% (inactive). With `O=C(Nc1nn[nH]n1)c1cc(-c2ccc(Cl)c(Cl)c2Cl)nc2ccccc12` the “activity change, negative = cytotoxicity” value was 6.49% (inactive). With `COc1ccccc1Nc1nnc(C)c(=O)[nH]1` the “activity change, negative = cytotoxicity” value was -4.17% (inactive). In the case of `CC(C(=O)O)c1ccc(N2Cc3ccccc3C2=O)cc1` (stereo not drawn), the “activity change, negative = cytotoxicity” value is reported as -4.48% (inactive). For `Cc1cc(C)c2nc3sc(C(=O)N4CCOCC4)c(N)c3cc2c1`, the “activity change, negative = cytotoxicity” value was -9.92% (inactive). For `COc1ccc(N=C2NC(=O)S/C2=C\c2ccc(N(C)C)cc2)cc1`, the “activity change, negative = cytotoxicity” value was -5.14% (inactive). With `Cc1cc(C(=O)Nc2c(F)c(F)c(F)c(F)c2F)n(-c2ccccc2)n1` the “activity change, negative = cytotoxicity” value was -23.7% (inactive). With `CC(C)CCNC(=O)CCc1nnc(COc2ccccc2)o1` the “activity change, negative = cytotoxicity” value was -2.04% (inactive). With `CCN(CC)C1Oc2cc3c(cc2C(c2cc(OC)c(OC)c(OC)c2)C1C)OCO3` (stereo not drawn) the “activity change, negative = cytotoxicity” value was -18.4% (inactive). In the case of `Cc1ccc(S(=O)(=O)NC(=O)Nn2c(C)nnc2C)cc1`, the “activity change, negative = cytotoxicity” value is reported as -11.6% (inactive). For `CCN(CCCNC(=O)C1CCC(=O)N1Cc1ccc(C)cc1)c1cccc(C)c1` (stereo not drawn), the “activity change, negative = cytotoxicity” value was -8.75% (inactive). With `CCN(CC(=O)Nc1c(F)cccc1F)C(=O)c1cccc(-n2cccc2)c1` the “activity change, negative = cytotoxicity” value was 0.82% (inactive). With `Cc1c(NC(=O)c2cc3ccccc3oc2=O)c(=O)n(-c2ccccc2)n1C` the “activity change, negative = cytotoxicity” value was 6.31% (inactive). In the case of `COc1cc(CNCc2ccccc2)c(Br)cc1OC1CCCC1`, the “activity change, negative = cytotoxicity” value is reported as -16.3% (inactive). For `O=C(Nc1ccnc(-c2cccnc2)n1)c1cccs1`, the “activity change, negative = cytotoxicity” value was -0.234% (inactive). In the case of `c1ccc(-c2cn3nc(-c4ccccc4)c(-c4ccccc4)nc3n2)cc1`, the “activity change, negative = cytotoxicity” value is reported as -10.3% (inactive). In the case of `O=C(c1ccc2c(c1)OCO2)N(CC1CCCO1)C1(C(=O)NC2CCCC2)CCCCC1` (stereo not drawn), the “activity change, negative = cytotoxicity” value is reported as -18.2% (inactive). With `O=C(NCc1ccccn1)c1ccc(Cn2c(=S)[nH]c3ccc(Br)cc3c2=O)cc1` the “activity change, negative = cytotoxicity” value was -1.11% (inactive). In the case of `COc1ccccc1-c1cccc2nccn12`, the “activity change, negative = cytotoxicity” value is reported as -5.37% (inactive). In the case of `CCN1C(=O)c2cccc3c(S(=O)(=O)Nc4nc(C)cs4)ccc1c23`, the “activity change, negative = cytotoxicity” value is reported as 0.851% (inactive). With `CCC(=O)Nc1ccc(-c2cc3ccccc3oc2=O)cc1` the “activity change, negative = cytotoxicity” value was 2.44% (inactive). In the case of `COc1ccc(CNC(=O)COC(=O)c2cc(S(=O)(=O)N3CCOCC3)ccc2O)cc1OC`, the “activity change, negative = cytotoxicity” value is reported as -4.34% (inactive). In the case of `Cc1cccc2cc(COC(=O)c3ccco3)c(=O)[nH]c12`, the “activity change, negative = cytotoxicity” value is reported as 8.92% (inactive). For `CC(C)CC(=O)Nc1ccc(-c2nnn(CC(=O)NCc3ccco3)n2)cc1`, the “activity change, negative = cytotoxicity” value was -7.25% (inactive). In the case of `COc1ccc(NC(=O)C2(C)Cc3c(-c4cccc(NC(C)=O)c4)ccnc3O2)cn1` (stereo not drawn), the “activity change, negative = cytotoxicity” value is reported as -11.7% (inactive). In the case of `COc1ccccc1C(C)NC(=O)Cc1ccsc1` (stereo not drawn), the “activity change, negative = cytotoxicity” value is reported as 5.66% (inactive). For `O=C(NNC(=O)c1cc2ccccc2oc1=O)c1ccccc1`, the “activity change, negative = cytotoxicity” value was 6.51% (inactive). In the case of `O=C(NCC1CC1)NC(=O)c1c(F)cccc1Cl`, the “activity change, negative = cytotoxicity” value is reported as 2.39% (inactive). With `O=C(CCNC(=O)c1ccco1)Nc1ccc(OC(F)(F)F)cc1` the “activity change, negative = cytotoxicity” value was 3.58% (inactive). In the case of `O=C(O)CCCCn1c(SCc2ccccc2Cl)nc2ccsc2c1=O`, the “activity change, negative = cytotoxicity” value is reported as -2.34% (inactive). For `COc1ccc(CCNc2nnc(Sc3nnnn3-c3ccccc3)s2)cc1OC`, the “activity change, negative = cytotoxicity” value was -3.09% (inactive). In the case of `CCCCn1c(-c2ccncc2)nc2c1c(=O)[nH]c(=O)n2CC(C)C`, the “activity change, negative = cytotoxicity” value is reported as -14.9% (inactive). For `COc1ccccc1NC(=O)c1ccccc1NC(=O)c1ccccn1`, the “activity change, negative = cytotoxicity” value was -11.9% (inactive). For `CCc1nn(-c2cc(Oc3cccc4ccccc34)nc(-c3ccccc3)n2)c(N)c1C#N`, the “activity change, negative = cytotoxicity” value was -6.13% (inactive). For `COc1ccc(CC(=O)OCC(=O)NCc2ccc(Cl)cc2)cc1`, the “activity change, negative = cytotoxicity” value was -9.68% (inactive). With `O=C(c1cc(Cl)c(=O)n(Cc2ccccc2)c1)N1CCOCC1` the “activity change, negative = cytotoxicity” value was 13.2% (inactive). In the case of `CCOc1ncccc1C(=O)OCc1ccccc1`, the “activity change, negative = cytotoxicity” value is reported as -8.04% (inactive). With `COc1ccc(C(=O)Nc2c(Cl)cc(Cl)cc2C(=O)N2CCOCC2)cc1` the “activity change, negative = cytotoxicity” value was -3.42% (inactive).
